Data reported in PubChem BioAssay (NCATS).
Several values for one entry are separate records, joined by “and”; a condition that tells them apart may be missing. Identical values can stand only once. Records with an inconclusive call do not appear. Values without a mark were called inactive. Activity calls are given as the source filed them. Calls follow the shape of the dose curve; as a rule, active = well fitted curve in the direction sought with a large enough effect; inconclusive = small, poorly fitted or top-dose-only effect, or another doubt; inactive = no such curve, though single readings can be large or run the other way.

Assay: qHTS Assay for Identifying Gametocytocidal Compounds (AID 743244);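 as to max response: actives lower the fluorescent signal which means gametocytes are killed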
Conditions: P. falciparum 3D7 stage III-V gametocytes, alamarBlue, 72 h; max response: active compounds read low
Procedure, shortened: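 Viability read-out was resazurin reduction (alamarBlue, 24 h) measured at Ex 525/Em 598 nm. Beforehand, late-stage (III-V) 3D7 P. falciparum gametocytes at 20,000 cells/well were incubated with compound 72 h at 37C under 5% CO2.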
% is scaled to controls: 0 for no effect and ±100 for the full control effect; potency is read from the fitted curve at half-maximal effect.

SMILES	max response	Potency
Cc1nnc2n1-c1sc(CCc3ccc(CC(C)C)cc3)cc1C(c1ccccc1Cl)=NC2C (centres undefined)	-7.02%	–
CCCOC(=O)Cc1ccc(OCC(=O)N(CC)CC)c(OC)c1	-6.3%	–
NC(N)=NC(=O)c1nc(Cl)c(N)nc1N	25%	–
c1ccc2nc(N3CCNCC3)ccc2c1	-4.39%	–
CCCC(C)C1(CC)C(=O)N=C(S)NC1=O (centres undefined)	6.11%	–
Cc1c(Cl)c(=O)oc2cc(OP(=O)(OCCCl)OCCCl)ccc12	22.1%	–
CCCN(CCC)CCc1c[nH]c2ccccc12	-3.32%	–
CCCCCOc1ccc(C2SC(=O)NC2=O)cc1OCC (centres undefined)	38.7%	–
CC[C@H]1C[C@@H]2C[C@H]3c4[nH]c5ccc(OC)cc5c4CCN(C2)[C@@H]13	5.97%	–
NC(N)=NN=C(/C=C/c1ccc([N+](=O)[O-])o1)/C=C/c1ccc([N+](=O)[O-])o1	–	7.94 µM (active)
CCN(CC)C(C)C(=O)c1ccccc1 (centres undefined)	2.91%	–
Clc1ccc(CSC(Cn2ccnc2)c2ccc(Cl)cc2Cl)cc1 (centres undefined)	–	3.98 µM (active)
COc1ccc2c(C(=O)c3ccc(Cl)cc3)c(C)n(CC(=O)O)c2c1	36.2%	–
CCS(=O)(=O)C(C)(C)S(=O)(=O)CC	4.59%	–
CC(C)C(Br)C(=O)NC(N)=O (centres undefined)	6.08%	–
NC(N)=N/N=C/c1c(Cl)cccc1Cl	–	3.55 µM (active)
CCCCC1C(=O)NC(=O)N(C2CCCCC2)C1=O (centres undefined)	-2.42%	–

SMILES	max response	Potency
C=CC[C@]1(O)CC[C@H]2[C@@H]3CCC4=CC(=O)CCC4=C3C=C[C@@]21C	1.81%	–
CN1C(=O)[C@@H](NC(=O)c2cc3ccccc3[nH]2)N=C(c2ccccc2)c2ccccc21	-6.73%	–
CC(C)=C[C@@H]1[C@@H](C(=O)OCc2coc(Cc3ccccc3)c2)C1(C)C	-1.71%	–
C#C[C@]1(O)CC[C@H]2[C@@H]3CCC4=CC(=O)CCC4=C3C=C[C@@]21CC	-5.06%	–
CC(C)[N+](C)(CCC(C(N)=O)(c1ccccc1)c1ccccc1)C(C)C	0.0209%	–
CCN(CC)Cc1nccn1-c1ccc([N+](=O)[O-])cc1C(=O)c1ccccc1Cl	–	16.6 µM (active)
CC(C)NCC(O)c1ccc(N)c(C#N)c1 (centres undefined)	9.7%	–
CN1C[C@H](C(=O)N[C@]2(C)O[C@@]3(O)[C@@H]4CCCN4C(=O)[C@H](Cc4ccccc4)N3C2=O)C[C@@H]2c3cccc4[nH]cc(c34)C[C@H]21	–	2.35 µM (active)
CCCC[N+]1(C)[C@@H]2CC(OC(=O)[C@H](CO)c3ccccc3)C[C@H]1[C@@H]1O[C@@H]12 (some centres undefined)	5.95%	–
O=C(N[C@H]1N=C(c2ccccc2F)c2cccc3c2N(CC3)C1=O)c1cc2ccccc2[nH]1	-4.83%	–
NC1(c2ccccc2)CCCCC1	3.42%	–
CN1C(=O)CN=C(c2ccccc2)c2cc(Cl)ccc21	-5.96%	–
CNC(C)Cc1ccccc1OC (centres undefined)	0.178%	–
O=C1NCN(c2ccccc2)C12CCN(CCCOc1ccc(F)cc1)CC2	0.637%	–
Cc1nnc2n1-c1sc(CCC(=O)N3CCOCC3)cc1C(c1ccccc1Cl)=NC2	-5.44% and -14.1%	–
ClC1=C(Cl)C2(Cl)C(CBr)CC1(Cl)C2(Cl)Cl (centres undefined)	-1.6%	–
C[C@]12Cc3nonc3C[C@@H]1CC[C@@H]1[C@@H]2CC[C@@]2(C)[C@H]1CC[C@]2(C)O	-3.73%	–
